PubChem BioAssay (NCATS)
Values joined by “and” are separate entries in the source; they are usually repeats but may differ in a detail not shown here. Equal values may be shown once. Results filed as inconclusive are left out. Where a structure was tested more than once in an assay, its records may differ in their call. Active and inactive are the calls of the source. Unless noted, calls come from the whole dose curve; as a rule, active = well fitted curve in the direction sought with a large enough effect; inconclusive = small, poorly fitted or top-dose-only effect, or another doubt; inactive = no such curve, though single readings can be large; an effect the other way counts as inactive or inconclusive.

Experiments:
[1] = High-throughput drug toxicity screening in the BPDCN cell line Gen2.2 (AID 1224824; call rule not given here;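 note: cells exposed to compounds for 48 h before reading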); conditions: Gen2.2 BPDCN cells; at 45.8 µM (top of the series) unless noted
In short: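 Seed 500 exponentially growing Gen2.2 cells/well; add compounds by pin tool; incubate 48 h, 37 °C, 5% CO2; add CellTiter-Glo, 15 min RT; read luminescence. % activity vs DMSO (100%) and bortezomib (0%).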

[2] = High-throughput drug toxicity screening in the BPDCN cell line Cal-1 (AID 1224825; call rule not given here); conditions: Cal-1 BPDCN cell viability, qHTS; at 45.8 µM (top of the series) unless noted
In short: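 500 Cal-1 cells/well, RPMI + glutamine + 10% FBS (phenol red-free); cpd added by pin tool; 48 h, 37C, 5% CO2; CTG 15 min RT, lumi read. Normalised: DMSO 100%, bortezomib 9.2 uM 0%.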

[3] = qHTS assay for measurement of the activity of small molecule inhibitors on Zika virus induced Caspase-3 activity in human iPSC derived neural progenitor cells (hNPCs) (AID 1224857); note: nearly all actives have a fitted effect of over 65% in size; note: potency is the fitted concentration of half-maximal effect
In short: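 In medium with heparin 2 ug/ml and cyclopamine 2 uM, hNPCs (350 cells/well) received compound for one hour and then Zika virus at 2 FFU/cell; caspase activity was measured by Caspase-Glo 3/7 luminescence 6 h post-infection.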

[4] = qHTS assay for measurement of the activity of small molecule inhibitors on Zika virus induced Caspase-3 activity in human astrocytoma cells (AID 1224859); note: potency is the fitted concentration of half-maximal effect
In short: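 A cell-based luminescent caspase-3/7 assay used SNB-19 cells infected with ZIKV (2 FFU/cell) for 6 h following 1 h compound pretreatment.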

[5] = qHTS Screen of the MIPE 4.0 Collection Against Ewings Sarcoma (RDES) (AID 1259252); note: nearly all actives have a fitted effect of over 35% in size; note: potency is the fitted concentration of half-maximal effect
In short: (§1)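 After a 4 h attachment period in RPMI/5% FBS, cells were pin-dosed with test compounds; DMSO served as negative and 9.2 uM bortezomib (final) as positive control. Luminescent CellTiter-Glo signal at 48 h defined viability.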

[6] = qHTS Screen of the MIPE 4.0 Collection Against Ewings Sarcoma (EW8) (AID 1259255); note: nearly all actives have a fitted effect of over 35% in size; note: potency is the fitted concentration of half-maximal effect;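 for viability: 100% = DMSO-treated cells and 0% = medium-only wells without cells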
In short: as §1

[7] = qHTS Screen of the MIPE 4.0 Collection Against Ewings Sarcoma (TC32) (AID 1259256); note: nearly all actives have a fitted effect of over 45% in size; note: potency is the fitted concentration of half-maximal effect
In short: as §1

[8] = qHTS Screen of the MIPE 4.0 Collection Against Ewings Sarcoma (TC71) (AID 1259253); note: nearly all actives have a fitted effect of over 40% in size; note: potency is the fitted concentration of half-maximal effect
In short: as §1

[9] = qHTS assay to identify small molecule inhibitors of chordoma cells - UCH-2 (AID 1259356); note: % is set by controls: 0 for no effect and ±100 for the full control effect
[10] = qHTS assay to identify small molecule inhibitors of chordoma cells - UCH-1 (AID 1259355); note: % is set by controls: 0 for no effect and ±100 for the full control effect; nearly all actives have a fitted effect of over 55% in size
In short: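 Seed 800 cells per well; incubate overnight at 37 C, 5% CO2. Add test compounds (15 concentrations), then the auranofin–topoisomerase-agent combination. Incubate 48hr, add CellTiter-Glo, wait 30min, read luminescence.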

Structure (SMILES) | cell viability, % of control (lower = more cytotoxic) [1] | viability (% of control) [2] | Potency [3] | Potency [4] | Potency [5] | Potency [6] | Potency [7] | Potency [8] | outcome [9] | Potency [10]
O=c1[nH]c(-c2ccc(C(F)(F)F)cc2)nc2c1CSCC2 | 117% | 114% | inactive | inactive | 23.5 µM (active) | 20.9 µM (active) | 23.5 µM (active) |  |  | 
C[C@H](NC(=O)Cc1cc(F)cc(F)c1)C(=O)N[C@@H]1C(=O)N(C)c2ccccc2-c2ccccc21 | 176% | 43.1% | inactive | inactive | 8.33 µM (active) |  | 11.8 µM (active) | 10.5 µM (active) |  | 
CCCc1nn(C)c2c(=O)[nH]c(-c3cc(S(=O)(=O)N4CCN(C)CC4)ccc3OCC)nc12 | 91.7% | 81.8% | inactive | inactive | 14.8 µM (active) |  | 5.26 µM (active) | 13.2 µM (active) | inactive | 
NC(N)=NC(=O)c1nc(Cl)c(N)nc1N | 12.8% | 23.5% | inactive | inactive | inactive |  | inactive | inactive | inactive | inactive
Cc1[nH]c(=O)c(C#N)cc1-c1ccncc1 | 244% | 23% | inactive | inactive | inactive |  | inactive | inactive | inactive | inactive
CC(C)(C)NCC(O)c1ccc(O)c(CO)c1 (stereo not given) | 76% | 113% | inactive | inactive | inactive |  | inactive | inactive | inactive | inactive
CC(C=CC1=C(C)CCCC1(C)C)=CC=CC(C)=CC(=O)O | 49.1% and 83.4% | 39.4% and 7.95% | inactive | inactive | 23.5 µM (active) | 20.9 µM (active) and 9.35 µM (active) | 20.9 µM (active) and 3.72 µM (active) |  |  | 
CCCS(=O)(=O)Nc1ccc(F)c(C(=O)c2c[nH]c3ncc(Cl)cc23)c1F | 113% | 17.1% | inactive | inactive | 14.8 µM (active) |  | 16.6 µM (active) | 18.7 µM (active) |  | 
O=C(O)[C@@H](c1ccc(OCc2ccc3ccccc3n2)cc1)C1CCCC1 | 125% | 73.2% | 16.6 µM (active) | 13.2 µM (active) | inactive |  | inactive | inactive |  | 
COc1ccc(-c2oc3cc(OC)ccc3c2C(=O)c2ccc(C#N)cc2)cc1 | 84.5% | 19.6% | inactive | inactive | inactive | inactive | inactive |  |  | 
O=C(c1cc(Cc2n[nH]c(=O)c3ccccc23)ccc1F)N1CCN(C(=O)C2CC2)CC1 | 71.5% | 45.4% | inactive | inactive | 8.33 µM (active) |  | 3.72 µM (active) | 10.5 µM (active) |  | 
COc1ccccc1[C@H](c1cccc2ccccc12)[C@@](C)(C#N)C(=O)N1CCC(c2cccc(C(F)(F)F)c2)CC1 | 2.69% | 10.6% | inactive | inactive | 13.2 µM (active) |  | 13.2 µM (active) | 10.5 µM (active) |  | 
CCCCNc1cc(C(=O)O)cc(S(N)(=O)=O)c1Oc1ccccc1 | 596% | 113% | inactive | inactive | inactive |  | inactive | inactive | inactive | inactive
CCCC(CCC)C(=O)O | 83.8% | 100% | inactive | inactive | inactive |  | inactive | inactive | inactive | inactive
COc1ccccc1-c1cccc(-c2c(O)c3cc(C#N)c(Cl)cc3[nH]c2=O)c1 | 52.6% [at 92.2 µM] | 99.8% [at 92.2 µM] | inactive | inactive | inactive | 30.3 µM (active) | inactive |  |  | 
CC[C@H](Nc1ncnc2nc[nH]c12)c1nc2cccc(F)c2c(=O)n1-c1ccccc1 | 4.94% | 18.8% | inactive | inactive | 2.35 µM (active) |  | 2.96 µM (active) | 2.96 µM (active) |  | 

Structure (SMILES) | cell viability, % of control (lower = more cytotoxic) [1] | viability (% of control) [2] | Potency [3] | Potency [4] | Potency [5] | Potency [6] | Potency [7] | Potency [8] | outcome [9] | Potency [10]
Cc1cc([C@@H](C)Nc2ccccc2C(=O)O)c2nc(N3CCOCC3)cc(=O)n2c1 | 13.7% [at 92.2 µM] | 27.7% [at 92.2 µM] | inactive | inactive | 3.03 µM (active) |  | 34 µM (active) | 34 µM (active) |  | 
COc1nc(-c2ccc3c(c2)OCO3)n(-c2ccc(NC(=O)CSc3ccccc3)cc2)n1 | 127% | 116% | inactive | inactive |  |  |  | 20.9 µM (active) |  | 
Fc1ccc(Cl)cc1-c1nc(Nc2ccncc2)c2nccnc2n1 | 443% | 85.1% | inactive | inactive | inactive |  | 1.32 µM (active) |  |  | 
CC[C@@H](C)[C@H](NC(=O)[C@H](CC1CCCCC1)NC(=O)c1ccno1)C(=O)N1CCC2(CCc3ccccc32)CC1 | 168% | 111% |  | inactive | inactive |  |  |  |  | 
CO[C@@H]1[C@H](N(C)C(=O)c2ccccc2)C[C@H]2O[C@]1(C)n1c3ccccc3c3c4c(c5c6ccccc6n2c5c31)C(=O)NC4 |  | 14.1% |  |  |  |  |  |  |  | 
OC[C@H](Cc1ccccc1)Nc1nc(Oc2ccc3c(c2)CCC3)nc2c1ncn2Cc1ccc(-c2ccccc2)cc1 | 408% | 56.2% | inactive | inactive | 14.8 µM (active) |  | 6.62 µM (active) |  |  | 
Cn1c(=O)c(F)c(Nc2ccc(I)cc2F)c2c(=O)n(C[C@@H](O)CO)cnc21 | 18% | 33% | inactive | inactive |  |  | inactive | inactive |  | 
CN(C(=O)c1ccc(F)cc1C(F)(F)F)C1CCN(c2nnc(-c3ccnn3C)c3ccccc23)CC1 |  | 80.2% | inactive | inactive | 20.9 µM (active) |  |  |  |  | 
Nc1nc2[nH]cc(CCc3ccc(C(=O)N[C@@H](CCC(=O)O)C(=O)O)cc3)c2c(=O)[nH]1 | 115% | 37.4% | inactive | inactive |  |  | 0.662 µM (active) | 0.264 µM (active) | inactive | inactive
COc1ccc([C@@H]2CC(=O)c3c(O)cc(O[C@@H]4O[C@H](CO[C@@H]5O[C@@H](C)[C@H](O)[C@@H](O)[C@@H]5O)[C@@H](O)[C@H](O)[C@@H]4O)cc3O2)cc1O | 52.6% and 176% | 54.1% and 116% | inactive | inactive |  | inactive | inactive and 23.5 µM (active) |  |  | 
CCCc1nc2c(C)cc(-c3nc4ccccc4n3C)cc2n1Cc1ccc(-c2ccccc2C(=O)O)cc1 | 126% | 103% | inactive | inactive |  |  |  |  | inactive | inactive
c1ccc(-c2nn3c(c2-c2ccnc4cc(OCCN5CCOCC5)ccc24)CCC3)nc1 | 857% | 73.1% | inactive | inactive |  |  |  | 18.7 µM (active) |  | 
NC(=O)c1ccc(-c2nc(-c3ccc4c(c3)OCCO4)c(-c3ccccn3)[nH]2)cc1 | 607% | 102% | inactive | inactive |  |  |  | 23.5 µM (active) |  | 
N#CC[C@H](C1CCCC1)n1cc(-c2ncnc3[nH]ccc23)cn1 |  | 56.3% | inactive | inactive | 18.7 µM (active) |  |  | 20.9 µM (active) |  | 
C[C@]1(c2nc3c(C(N)=O)cccc3[nH]2)CCCN1 | 50.9% | 88% | inactive | inactive |  | inactive | 18.7 µM (active) | inactive |  | 
CCOc1cc(C(=O)Nc2ccc(Cl)c(-c3nc4ccccc4[nH]3)c2)cc(OCC)c1OCC | 0.788% | 43.8% | inactive | inactive | 14.8 µM (active) |  | 20.9 µM (active) |  |  | 
